“And” between values parts separate entries of the source, which are not always exact repeats. Equal values may be shown once. Records with an inconclusive call do not appear. A structure can be active in one record and inactive in another. The source made the active and inactive calls. The calls were made as follows: active = hit-call score of the fitted dose curve at least 0.9, where 1 is the maximum; inconclusive = response in the unintended direction; inactive = score below 0.9.
Assays:
[1] = molecular target: Cellular tumor antigen p53 (Homo sapiens) (UniProt P04637); assay: TOX21_p53_BLA_p3_ratio: Tox21 HCT-116 p53 Agonism Beta-lactamase Assay, Ratio, Phase 3 (AID 2283596)
Chain of Cellular tumor antigen p53 (Homo sapiens) (P04637 whole entry, looked up): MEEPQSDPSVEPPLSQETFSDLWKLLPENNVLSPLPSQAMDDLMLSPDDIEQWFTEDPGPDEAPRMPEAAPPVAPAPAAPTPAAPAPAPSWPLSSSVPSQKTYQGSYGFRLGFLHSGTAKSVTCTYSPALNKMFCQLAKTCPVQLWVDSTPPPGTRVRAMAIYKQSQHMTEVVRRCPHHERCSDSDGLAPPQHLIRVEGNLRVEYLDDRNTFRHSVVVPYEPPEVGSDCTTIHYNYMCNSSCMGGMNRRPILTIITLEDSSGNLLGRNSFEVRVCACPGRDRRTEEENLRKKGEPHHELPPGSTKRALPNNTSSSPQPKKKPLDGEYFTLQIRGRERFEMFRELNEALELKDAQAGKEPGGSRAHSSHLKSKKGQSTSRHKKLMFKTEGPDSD
Summary of the method: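 HCT116 p53-bla cells (4000/well) given compound in DMSO (217-fold dilution) after 5 h, incubated 16 h at 37C. CCF4-AM substrate 2 h at room temperature; 460/530 nm emission ratio, gain fitted against DMSO.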

[2] = TOX21_p53_BLA_p4_viability: Viability Assessment in the Tox21 HCT-116 p53 Agonism Beta-lactamase Assay, Phase 4 (AID 2283597);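 also: hits lower the luminescence signal meaning cytotoxicity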
Summary of the method: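 Following a 16 h exposure at 37C, the treated HCT116 wells were first read for the FRET ratio. They were then lysed with CellTiter-Glo, and ATP luminescence was recorded after 30 min at room temperature.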

[3] = molecular target: Cellular tumor antigen p53 (Homo sapiens) (UniProt P04637); assay: TOX21_p53_BLA_p5_ratio: Tox21 HCT-116 p53 Agonism Beta-lactamase Assay, Ratio, Phase 5 (AID 2283599)
Summary of the method: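 HCT-116 cells carrying a p53-inducible beta-lactamase reporter were seeded at 4000 cells/well and dosed after 5 h with compound in DMSO (217-fold dilution). After 16 h at 37C, CCF4-AM substrate was added for 2 h, and the 460/530 nm emission ratio was scored as gain-of-signal versus DMSO.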

[4] = TOX21_p53_BLA_p5_viability: Viability Assessment in the Tox21 HCT-116 p53 Agonism Beta-lactamase Assay, Phase 5 (AID 2283600)
Summary of the method: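 After the 460/530 nm beta-lactamase measurement, the wells received an ATP-detection luciferase reagent; signal was read 30 min later at RT. Compound treatment lasted 16 h on cells pre-incubated 5 h post-seeding.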

[5] = molecular target: Cellular tumor antigen p53 (Homo sapiens) (UniProt P04637); assay: TOX21_p53_BLA_p4_ratio: Tox21 HCT-116 p53 Agonism Beta-lactamase Assay, Ratio, Phase 4 (AID 2283601)
Summary of the method: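 HCT116 cells carrying an inducible beta-lactamase reporter were plated at 4000 cells/well, rested 5 h, then exposed to compounds in DMSO (217-fold dilution) for 16 h at 37C. CCF4-AM substrate was loaded 2 h at room temperature; 460/530 nm emission ratio scored gain-of-signal versus DMSO.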

[6] = Tanguay_ZF_120hpf_MORT_legacy: (Legacy) Oregon State University Tanguay Lab 120 Hour Post-fertilization zebrafish Assay for Mortality (AID 2283633);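 as to AC50: fitted as increase in binary mortality versus DMSO negative control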
Summary of the method: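 Static waterborne exposure from 6 to 120 hpf at 28C of single dechorionated wild-type (5D) embryos per well, 0.64% DMSO final. Death recorded present/absent by brightfield at 24 and 120 hpf.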

[7] = Tanguay_ZF_120hpf_YSE_legacy: (Legacy) Oregon State University Tanguay Lab 120 Hour Post-fertilization zebrafish Assay for Yolk Sac Edema (AID 2283634);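 as to AC50: actives raise the incidence of yolk sac edema above the DMSO baseline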
Summary of the method: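 Presence or absence of yolk sac edema was recorded at 120 hpf in surviving larvae. These were wild-type Tropical 5D embryos, chorion removed at 4 hpf, held in static exposure at 28C from 6 hpf with 0.64% DMSO vehicle.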

[8] = Tanguay_ZF_120hpf_AXIS_legacy: (Legacy) Oregon State University Tanguay Lab 120 Hour Post-fertilization zebrafish Assay for Body Axis Malformation (AID 2283635)
Summary of the method: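 Binary scoring of axis defects at 120 hpf under brightfield, fitted positive versus DMSO. Tropical 5D embryos, chorion removed by pronase at 4 hpf, were singly exposed in sealed, dark plates at 28C from 6 hpf; DMSO 0.64% final.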

[9] = Tanguay_ZF_120hpf_EYE_legacy: (Legacy) Oregon State University Tanguay Lab 120 Hour Post-fertilization zebrafish Assay for Eye Malformation (AID 2283636);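 also: binary presence or absence of eye malformation scored by brightfield in 120 hpf larvae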
Summary of the method: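 Dechorionated wild-type Tropical 5D zebrafish embryos were exposed statically from 6 hpf, one per well, to 120 hpf at 28C in sealed, foil-covered plates with 0.64% DMSO. Eye malformation was scored present/absent by brightfield microscopy against DMSO controls.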

[10] = Tanguay_ZF_120hpf_SNOU_legacy: (Legacy) Oregon State University Tanguay Lab 120 Hour Post-fertilization zebrafish Assay for Snout Malformation (AID 2283637)
Summary of the method: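 Tropical 5D wild-type zebrafish embryos, dechorionated with pronase at 4 hpf, were exposed singly from 6 hpf to 120 hpf statically at 28C in 0.64% DMSO. Snout malformation was scored present/absent by brightfield microscopy, fitted against DMSO.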

[11] = Tanguay_ZF_120hpf_JAW_legacy: (Legacy) Oregon State University Tanguay Lab 120 Hour Post-fertilization zebrafish Assay for Jaw Malformation (AID 2283638);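 as to AC50: active means more embryos with jaw malformation than DMSO controls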
Summary of the method: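 Binary jaw-malformation call at 120 hpf by brightfield microscopy. Embryos (Tropical 5D strain, chorion removed at 4 hpf) were dosed statically at 6 hpf, one per well, at 28C with 0.64% DMSO. Embryos that died were not scored.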

[12] = Tanguay_ZF_120hpf_OTIC_legacy: (Legacy) Oregon State University Tanguay Lab 120 Hour Post-fertilization zebrafish Assay for Otic Vesicle Malformation (AID 2283639)
Summary of the method: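 Tropical 5D wild-type zebrafish embryos statically exposed in 0.64% DMSO at 28C until 120 hpf; 5uM trimethyltin chloride as positive control. Otic vesicle malformation scored present/absent by brightfield; dead embryos not scored; gain fitted versus DMSO.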

[13] = Tanguay_ZF_120hpf_PE_legacy: (Legacy) Oregon State University Tanguay Lab 120 Hour Post-fertilization zebrafish Assay for Pericardial Edema (AID 2283640);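 as to AC50: potency for increased incidence of pericardial edema versus DMSO baseline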
Summary of the method: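 Scoring was binary, by brightfield microscopy at 120 hpf, and skipped where mortality occurred. Wild-type embryos were kept under sealed, foil-covered static exposure at 28C in 0.64% (vol/vol) DMSO.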

[14] = Tanguay_ZF_120hpf_SOMI_legacy: (Legacy) Oregon State University Tanguay Lab 120 Hour Post-fertilization zebrafish Assay for Somite Malformation (AID 2283647)
Summary of the method: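 Binary somite-defect scoring at 120 hpf, omitted for embryos that died, in wild-type (Tropical 5D) zebrafish with chorion removed by pronase at 4 hpf; static exposure began 6 hpf, single embryos per well, 28C, 0.64% DMSO; fitted positive versus DMSO.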

[15] = Tanguay_ZF_120hpf_PFIN_legacy: (Legacy) Oregon State University Tanguay Lab 120 Hour Post-fertilization zebrafish Assay for Pectoral Fin Malformation (AID 2283648);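 also: each larva judged yes or no for fin defect by brightfield with dead larvae skipped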
Summary of the method: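 Tropical 5D wild-type embryos, dechorionated with pronase at 4 hpf, were placed singly in wells at 6 hpf and statically exposed until 120 hpf at 28C, sealed and dark, with 0.64% (vol/vol) final DMSO; pectoral fin malformation scored present/absent.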

[16] = Tanguay_ZF_120hpf_CFIN_legacy: (Legacy) Oregon State University Tanguay Lab 120 Hour Post-fertilization zebrafish Assay for Caudal Fin Malformation (AID 2283649)
Summary of the method: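 Binary brightfield scoring of caudal fin defects at 120 hpf after static, light-shielded exposure at 28C from 6 hpf. Tropical 5D embryos, chorion removed with pronase at 4 hpf, final DMSO 0.64%.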

[17] = Tanguay_ZF_120hpf_PIG_legacy: (Legacy) Oregon State University Tanguay Lab 120 Hour Post-fertilization zebrafish Assay for Pigmentation Malformation (AID 2283650)
Summary of the method: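 Tropical 5D wild-type zebrafish embryos, dechorionated with pronase at 4 hpf, were exposed singly from 6 hpf to 120 hpf statically at 28C in sealed, dark plates with 0.64% DMSO; pigmentation scored present/absent by brightfield microscopy, fitted against DMSO.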

[18] = Tanguay_ZF_120hpf_CIRC_legacy: (Legacy) Oregon State University Tanguay Lab 120 Hour Post-fertilization zebrafish Assay for Circulatory Malformation (AID 2283651)
Summary of the method: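 Dechorionated wild-type 5D zebrafish embryos, one per well, statically exposed from 6 to 120 hpf at 28C with 0.64% DMSO; circulatory malformation scored present/absent by brightfield microscopy at 120 hpf, dead embryos excluded.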

Measured: AC50

O=C1C(Cl)=C(Cl)C(=O)c2ccccc21
active: [1] 54.1 µM and 67.3 µM | [2] 14.5 µM and 14.4 µM | [3] 63.4 µM and 19.6 µM | [4] 57.7 µM | [5] 17.1 µM
inactive: [4] | [5]

C=C(C)C#N
inactive: [1] | [2] | [3] | [4] | [5]

CCCCCCCCCCCCCCCC[n+]1ccccc1
inactive: [1] | [4]
active: [1] 36.1 µM and 53.2 µM | [2] 66.5 µM [middle of 4 runs] | [3] 71.7 µM [middle of 4 runs] | [4] 62.7 µM and 84.3 µM and 80.2 µM | [5] 67.7 µM [middle of 4 runs]

C[C@H]1CCCC(=O)CCC/C=C/c2cc(O)cc(O)c2C(=O)O1
inactive: [2] | [3] | [4]
active: [1] 12.3 µM and 15.8 µM | [3] 11.7 µM | [5] 8.07 µM and 12.3 µM

[O-][Cl+2]([O-])O
inactive: [1] | [2] | [3] | [4] | [5]

COC(=O)c1sccc1S(=O)(=O)NC(=O)Nc1nc(C)nc(OC)n1
inactive: [1] | [2] | [3] | [4] | [5]

COc1cc(-c2ccc(N)c(OC)c2)ccc1N
active: [1] 63.6 µM | [3] 71.3 µM | [5] 64 µM | [7] 32.8 µM | [9] 57 µM | [10] 12 µM | [11] 47 µM | [13] 12.5 µM | [15] 87.5 µM
inactive: [1] | [2] | [3] | [4] | [5] | [6] | [7] | [8] | [9] | [10] | [11] | [12] | [13] | [14] | [15] | [16] | [17] | [18]

O=[N+]([O-])c1ccc(O)c([N+](=O)[O-])c1
inactive: [1] | [2] | [3] | [4] | [5] | [7] | [9] | [10] | [11] | [12] | [13] | [15] | [17] | [18]
active: [1] 78.5 µM | [3] 79.2 µM | [6] 26.4 µM

c1ccc(N=NNc2ccccc2)cc1
inactive: [1] | [2] | [3] | [4] | [5]

CC(C)C1CCC(Cc2ccc(Cl)cc2)C1(O)Cn1cncn1 (centres undefined)
active: [1] 85.6 µM | [2] 45.7 µM | [3] 82.8 µM | [4] 71.1 µM | [5] 88.7 µM

O=[N+]([O-])c1c(Cl)c(Cl)cc(Cl)c1Cl
inactive: [1] | [2] | [3] | [4] | [5]

ClCCBr
inactive: [1] | [2] | [3] | [4] | [5]
